Test results published in PubChem BioAssay AID1159580 (chemical genetic matrix, 2015).
Values joined by “and” are separate entries in the source; they are usually repeats but may differ in a detail not shown here. Equal values may be shown once. Out of some 5,500 compounds screened, about 2,000 (36%) were called active. Inconclusive results (about 18%) are left out. Cut-off read from the data, not from the text of the source: active = normalized growth mostly below about 0.91 (no sharp cut-off); inconclusive = no clear call, values can overlap the other calls; inactive = mostly above about 0.92. The list shows a part of the results.

Experiment: chemical genetic growth profiling, strain panel (AID 1159580);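 note: tested at 20 µM; growth read once vehicle control cultures reached saturation at 30 °C; 1 = growth at the plate median or of vehicle wells; lower values mean less growth of the strain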
Details: growth OD

Measured: normalized growth

O=C1CCCN1CC#CCN1CCCC1
inactive: S. cerevisiae deletion strains, locus YJR075W, strain HOC1, stronger effect = lower value 0.988 and 1 | S. cerevisiae deletion strains, locus YKL009W, strain mrt4, stronger effect = lower value 1.02 and 1.05 | S. cerevisiae deletion strains, locus YKL068W, stronger effect = lower value 1 | S. cerevisiae deletion strains, locus YKL085W, strain MDH1 (second series), stronger effect = lower value 1.02 | S. cerevisiae deletion strains, locus YKL085W, strain MDH1, stronger effect = lower value 1.02 | S. cerevisiae deletion strains, locus YKL160W, strain elf1, stronger effect = lower value 1.02 | S. cerevisiae deletion strains, locus YKL190W, strain CNB1, stronger effect = lower value 0.989 and 1.02 | S. cerevisiae deletion strains, locus YKR001C, strain vps1, stronger effect = lower value 1.01 and 1.02 | S. cerevisiae deletion strains, locus YKR026C, strain gcn3, stronger effect = lower value 1.02 | S. cerevisiae deletion strains, locus YKR091W, strain srl3, stronger effect = lower value 1.02 | S. cerevisiae deletion strains, locus YLL001W, strain dnm1, stronger effect = lower value 1.02 | S. cerevisiae deletion strains, locus YLL026W, stronger effect = lower value 1.01 | S. cerevisiae deletion strains, locus YLL041C, strain sdh2, stronger effect = lower value 1.02 | S. cerevisiae deletion strains, locus YLR027C, strain aat2, stronger effect = lower value 1.02 | S. cerevisiae deletion strains, locus YLR039C, strain RIC1, stronger effect = lower value 1.03 and 1.01 | S. cerevisiae deletion strains, locus YLR058C, strain SHM2, stronger effect = lower value 1.01 | S. cerevisiae deletion strains, locus YLR102C, strain apc9, stronger effect = lower value 1.01 and 1.02 | S. cerevisiae deletion strains, locus YLR113W, strain HOG1, stronger effect = lower value 1.04 | S. cerevisiae deletion strains, locus YLR221C, strain rsa3, stronger effect = lower value 1 | S. cerevisiae deletion strains, locus YLR258W, strain gsy2, stronger effect = lower value 1.02 | S. cerevisiae deletion strains, locus YLR262C, strain YPT6 (second series), stronger effect = lower value 1.03 | S. cerevisiae deletion strains, locus YLR262C, strain YPT6, stronger effect = lower value 1.05 and 1.02 | S. cerevisiae deletion strains, locus YLR268W, strain sec22, stronger effect = lower value 1.02 and 0.991 | S. cerevisiae deletion strains, locus YLR320W, strain mms22, stronger effect = lower value 1.02 | S. cerevisiae deletion strains, locus YLR330W, strain CHS5, stronger effect = lower value 1 and 1.01 | S. cerevisiae deletion strains, locus YLR342W, strain FKS1 (second series), stronger effect = lower value 1.02 and 1.06 | S. cerevisiae deletion strains, locus YLR342W, strain FKS1, stronger effect = lower value 1.02 | S. cerevisiae deletion strains, locus YLR357W, strain rsc2, stronger effect = lower value 1.05 | S. cerevisiae deletion strains, locus YLR370C, strain arc18, stronger effect = lower value 1.02 | S. cerevisiae deletion strains, locus YLR371W, strain rom2, stronger effect = lower value 0.994 and 1.03 | S. cerevisiae deletion strains, locus YLR384C, strain iki3, stronger effect = lower value 1.03 | S. cerevisiae deletion strains, locus YLR418C, strain cdc73, stronger effect = lower value 1.05 and 0.979 | S. cerevisiae deletion strains, locus YML016C, strain PPZ1, stronger effect = lower value 1.01 | S. cerevisiae deletion strains, locus YML032C, strain rad52, stronger effect = lower value 1.01 and 1.04 | S. cerevisiae deletion strains, locus YML120C, strain ndi1, stronger effect = lower value 1.03 | S. cerevisiae deletion strains, locus YML124C, strain tub3, stronger effect = lower value 1 | S. cerevisiae deletion strains, locus YMR058W, strain fet3, stronger effect = lower value 1.03 | S. cerevisiae deletion strains, locus YMR078C, strain ctf18, stronger effect = lower value 1.03 and 1.02 | S. cerevisiae deletion strains, locus YMR125W, strain sto1, stronger effect = lower value 1.04 | S. cerevisiae deletion strains, locus YMR129W, stronger effect = lower value 1.03 | S. cerevisiae deletion strains, locus YMR205C, strain PFK2, stronger effect = lower value 1.02 | S. cerevisiae deletion strains, locus YMR223W, strain ubp8, stronger effect = lower value 1.02 and 1.03 | S. cerevisiae deletion strains, locus YMR231W, strain pep5, stronger effect = lower value 1.03 | S. cerevisiae deletion strains, locus YMR263W, strain SAP30, stronger effect = lower value 1.01 | S. cerevisiae deletion strains, locus YMR307W, strain GAS1, stronger effect = lower value 1 and 0.983 | S. cerevisiae deletion strains, locus YNL067W, strain RPL9B, stronger effect = lower value 0.998 and 1.01 | S. cerevisiae deletion strains, locus YNL071W, strain lat1, stronger effect = lower value 1.02 | S. cerevisiae deletion strains, locus YNL128W, strain TEP1, stronger effect = lower value 1.01 | S. cerevisiae deletion strains, locus YNL153C, strain GIM3, stronger effect = lower value 1.03 and 0.992 | S. cerevisiae deletion strains, locus YNL175C, strain NOP13, stronger effect = lower value 0.992 | S. cerevisiae deletion strains, locus YNL183C, strain NPR1, stronger effect = lower value 0.999 | S. cerevisiae deletion strains, locus YNL197C, strain WHI3, stronger effect = lower value 0.986 | S. cerevisiae deletion strains, locus YNL209W, strain ssb2, stronger effect = lower value 1.02 | S. cerevisiae deletion strains, locus YNL224C, strain SQS1, stronger effect = lower value 1.01 | S. cerevisiae deletion strains, locus YNL233W, strain BNI4, stronger effect = lower value 0.993 and 0.996 | S. cerevisiae deletion strains, locus YNL248C, strain rpa49, stronger effect = lower value 1.03 | S. cerevisiae deletion strains, locus YNL250W, strain rad50, stronger effect = lower value 1.02 and 1.01 | S. cerevisiae deletion strains, locus YNL271C, strain bni1, stronger effect = lower value 1.01 and 1.03 | S. cerevisiae deletion strains, locus YNL298W, strain CLA4, stronger effect = lower value 1.03 | S. cerevisiae deletion strains, locus YNL307C, strain MCK1, stronger effect = lower value 1.02 and 1.03 | S. cerevisiae deletion strains, locus YNL322C, strain KRE1 (second series), stronger effect = lower value 1.02 | S. cerevisiae deletion strains, locus YNL322C, strain KRE1, stronger effect = lower value 1 and 1.01 | S. cerevisiae deletion strains, locus YNR049C, strain mso1, stronger effect = lower value 1.02 | S. cerevisiae deletion strains, locus YNR052C, strain pop2, stronger effect = lower value 1.01 and 1.04 | S. cerevisiae deletion strains, locus YOL006C, strain TOP1, stronger effect = lower value 1.03 and 1.04 | S. cerevisiae deletion strains, locus YOL012C, strain htz1 0.71 and 1.25 | S. cerevisiae deletion strains, locus YOL147C, strain pex11, stronger effect = lower value 1.01 | S. cerevisiae deletion strains, locus YOR001W, strain rrp6, stronger effect = lower value 1.04 | S. cerevisiae deletion strains, locus YOR061W, strain CKA2, stronger effect = lower value 1.01 | S. cerevisiae deletion strains, locus YOR069W, strain VPS5, stronger effect = lower value 1 and 1.01 | S. cerevisiae deletion strains, locus YOR070C, strain gyp1, stronger effect = lower value 1.02 | S. cerevisiae deletion strains, locus YOR080W, strain dia2, stronger effect = lower value 1.03 | S. cerevisiae deletion strains, locus YOR083W, strain WHI5 (second series), stronger effect = lower value 1.02 | S. cerevisiae deletion strains, locus YOR083W, strain WHI5, stronger effect = lower value 1.02 | S. cerevisiae deletion strains, locus YOR106W, strain vam3, stronger effect = lower value 1.05 | S. cerevisiae deletion strains, locus YOR136W, strain idh2, stronger effect = lower value 1.01 and 1.02 | S. cerevisiae deletion strains, locus YOR144C, strain elg1, stronger effect = lower value 1 and 1.01 | S. cerevisiae deletion strains, locus YOR184W, strain ser1, stronger effect = lower value 1.04 and 1.05 | S. cerevisiae deletion strains, locus YOR231W, strain MKK1, stronger effect = lower value 1.06 | S. cerevisiae deletion strains, locus YOR265W, strain rbl2, stronger effect = lower value 1.02 | S. cerevisiae deletion strains, locus YOR270C, strain vph1, stronger effect = lower value 1.08 | S. cerevisiae deletion strains, locus YOR290C, strain snf2, stronger effect = lower value 1.02 | S. cerevisiae deletion strains, locus YOR316C, strain cot1, stronger effect = lower value 1.01 | S. cerevisiae deletion strains, locus YPL051W, strain arl3, stronger effect = lower value 1.02 | S. cerevisiae deletion strains, locus YPL055C, strain LGE1, stronger effect = lower value 0.986 and 1.01 | S. cerevisiae deletion strains, locus YPL078C, strain atp4, stronger effect = lower value 1.04 | S. cerevisiae deletion strains, locus YPL106C, strain sse1, stronger effect = lower value 1.02 | S. cerevisiae deletion strains, locus YPL240C, strain hsp82, stronger effect = lower value 1.03 | S. cerevisiae deletion strains, locus YPL241C, strain CIN2, stronger effect = lower value 1 and 1.01 | S. cerevisiae deletion strains, locus YPL256C, strain CLN2, stronger effect = lower value 1.02 | S. cerevisiae deletion strains, locus YPR119W, strain clb2, stronger effect = lower value 1.01 | S. cerevisiae deletion strains, locus YPR141C, strain kar3, stronger effect = lower value 1.01 | S. cerevisiae deletion strains, locus YPR163C, strain tif3, stronger effect = lower value 1.02 and 1 | S. cerevisiae deletion strains, locus YPR167C, strain met16, stronger effect = lower value 1.02 and 1.03 | S. cerevisiae deletion strains, strain wtn01, stronger effect = lower value 1.03 and 1.02 | S. cerevisiae strains, strain wild type, stronger effect = lower value 1 and 1.01
